ALOX12 inh: Primary qHTS assay for inhibitors of human arachidonate 12S-lipoxygenase (ALOX12): Round 2 | Polyunsaturated fatty acid lipoxygenase ALOX12 (Homo sapiens), P18054 | purified 12hLO, xylenol orange hydroperoxide absorbance | Potency, µM (top dose mostly 108 µM), for the others: top-dose activity change, negative = inhibition, hits mostly inhibitors | 1.1% of 580,000 active | AID 1671190, 2021; note: potency is the fitted concentration of half-maximal effect
Target sequence (P18054 whole entry, looked up): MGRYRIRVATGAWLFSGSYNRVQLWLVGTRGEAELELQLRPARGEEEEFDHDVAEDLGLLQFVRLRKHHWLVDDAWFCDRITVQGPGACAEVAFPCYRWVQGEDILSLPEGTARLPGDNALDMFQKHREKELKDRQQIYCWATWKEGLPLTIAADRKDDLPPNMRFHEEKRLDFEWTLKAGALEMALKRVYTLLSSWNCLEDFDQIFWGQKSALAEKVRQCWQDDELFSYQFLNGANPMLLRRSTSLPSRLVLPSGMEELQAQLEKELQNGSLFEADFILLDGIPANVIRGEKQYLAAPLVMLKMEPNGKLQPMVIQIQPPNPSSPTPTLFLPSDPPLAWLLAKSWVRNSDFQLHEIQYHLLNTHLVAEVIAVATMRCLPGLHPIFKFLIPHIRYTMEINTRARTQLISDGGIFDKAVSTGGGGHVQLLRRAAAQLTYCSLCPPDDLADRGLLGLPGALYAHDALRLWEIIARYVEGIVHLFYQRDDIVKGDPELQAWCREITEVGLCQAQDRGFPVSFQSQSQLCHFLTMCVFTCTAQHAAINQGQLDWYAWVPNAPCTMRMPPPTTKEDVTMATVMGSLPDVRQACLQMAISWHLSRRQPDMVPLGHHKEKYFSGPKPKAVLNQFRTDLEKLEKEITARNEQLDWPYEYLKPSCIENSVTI
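Hydroperoxide product was detected by ferrous iron/xylenol orange as the 573 to 405 nm absorbance ratio. Arachidonic acid at 40 uM (final) was turned over for 30 min at room temperature by 150 nM human 12hLO, pH 7.0 Hepes buffer, after 15 min compound preincubation.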
HT1080 IDH1KD tx: qHTS for induction of synthetic lethality in tumor cells producing 2HG: qHTS for the HT-1080-IDH1KD cell line; AID 686971, 2013; 2% of 360,000 active; HT-1080 IDH1 knockdown viability, ATP luminescence, 48 h; Potency, µM (series often up to 46.1 µM), for inactives: at the top dose activity, negative = toxicity, actives largely listed as cytotoxic;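 note: potency is the fitted concentration of half-maximal effect; 0% = DMSO wells and -100% = cell-free medium wells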
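After a 2 h attachment period, IDH1KD HT-1080 cells took pin-transferred compound for 48 h at 37 °C; ATP-based luminescence after 10 min room-temperature reagent incubation reported viability.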
TDP1 cell noCPT: qHTS for Inhibitors of human tyrosyl-DNA phosphodiesterase 1 (TDP1): qHTS in cells in absence of CPT | DT40 Tdp1-/- hTDP1 cells, no CPT, ATP luminescence, 48 h | Potency, µM (series often up to 46.2 µM), for inactives: at the top dose activity change, negative = growth inhibition, hits mostly inhibitors | 15% of 420,000 active | AID 686978, 2013; note: potency is the fitted concentration of half-maximal effect; nearly all actives have a fitted effect of over 55% in size
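Growth of hTDP1-complemented DT40 Tdp1-knockout cells is measured by ATP luminescence after at least 48 hr compound exposure at 37 °C, with DMSO substituting for the 20 nM CPT used in the parallel screen.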
DT40 TDP1 CPT: qHTS for Inhibitors of human tyrosyl-DNA phosphodiesterase 1 (TDP1): qHTS in cells in presence of CPT; chicken DT40 Tdp1-/-;hTDP1 cells + 20 nM CPT, ATP luminescence, 48 h; Potency, µM (doses to about 46.2 µM), for the others: at the highest dose activity change, negative = growth inhibition, usual class: inhibitors; 12% of 420,000 active; AID 686979, 2013; note: potency is the fitted concentration of half-maximal effect; nearly all actives have a fitted effect of over 55% in size
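Chicken DT40 Tdp1-/- cells stably complemented with human TDP1 were seeded at 400 cells/well in medium containing 20 nM camptothecin, exposed to pin-transferred compounds, and grown at 37 °C for at least 48 hr. Viability was read as ATP luminescence.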
HT1080NT lethal: qHTS for induction of synthetic lethality in tumor cells producing 2HG: qHTS for the HT-1080-NT fibrosarcoma cell line | HT-1080-NT fibrosarcoma viability, CellTiter-Glo ATP luminescence, 48 h | Potency, µM (top dose mostly 46.1 µM), without a hit: at the highest dose activity, negative = less viability, actives largely listed as cytotoxic | 1.6% of 360,000 active;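 note: NT is the 2HG producing partner of a matched IDH1 knockdown line; potency is the fitted concentration of half-maximal effect; 0% = DMSO-treated cells and -100% = media-only wells without cells; nearly all actives have a fitted effect of over 55% in size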
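Viability of the 2HG-overproducing fibrosarcoma line after 48 hours of compound exposure at 37 degrees C was determined by luminescence with CellTiter-Glo, and concentration-effect curves were then fitted and categorized.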
IL-1B inflam inh: qHTS for Inhibitors of Inflammasome Signaling: IL-1-beta AlphaLISA Primary Screen; activity change, % at 57.5 µM; 4.7% of 360,000 active; THP-1 LPS/ATP IL-1B secretion, AlphaLISA, 16 h; active compounds read low; in the data active = activity change below about -50%; inconclusive = mostly about -30% to -49%
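Secreted IL-1B measured by AlphaLISA bead assay after 16 h compound exposure of THP-1 cells; compounds (final up to 57.5 uM) added 1 h before LPS (250 ng/mL) and ATP (1.25 mM) stimulation; lower signal means less secretion.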
Numbers without * were called inactive; ? = inconclusive; · = not tested or not shown; ! = repeats disagree; [ ] = dose if it differs, or a comment. This is one part of a sample in which hits are shown more often than they occur. Unless noted, calls come from the whole dose curve; as a rule, active = well fitted curve in the direction sought with a large enough effect; inconclusive = small, poorly fitted or top-dose-only effect, or another doubt; inactive = no such curve, though single readings can be large; an effect the other way counts as inactive or inconclusive. Unless noted, % is set by controls: 0 for no effect and ±100 for the full control effect.

SMILES | ALOX12 inh | HT1080 IDH1KD tx | TDP1 cell noCPT | DT40 TDP1 CPT | HT1080NT lethal | IL-1B inflam inh
COc1ccc(C(c2sc3ncnn3c2O)N2CCN(c3ccccc3F)CC2)cc1OC (stereo not drawn) | 20% | -5% | 21µM* | 12µM* | -1% | -3
CCOc1ccccc1CNC(=O)c1ccc2c(c1)N(Cc1ccc(C)cc1)CCS2 | -28% | · | 9.2µM* | 18µM* | · | ·
CC(NC(=O)c1cccc2ccccc12)C1CC2CCC1C2 (stereo not drawn) | 3% | · | · | · | · | ·
COCCn1c(C)cc(C(=O)COC(=O)c2ccc3ncsc3c2)c1C | 0% | -29% | 15µM* | 13µM* | 2% | -12
Cc1ccc(-n2ncc3c(Nc4ccc(Oc5ccccc5)cc4)ncnc32)c(C)c1 | ? | · | 23µM* | 16µM* | · | ·
CC(C)NS(=O)(=O)c1ccc2c(c1)nc(-c1cc(C(C)(C)C)[nH]n1)n2C(C)C | 36% | · | · | · | · | ·
OC(COc1ccccc1)CN(Cc1ccccc1)CC(O)COc1ccccc1 (stereo not drawn) | -3% | ? | 21µM* | 16µM* | ? | -53*
c1ccc(C2=Nn3c(nnc3-c3cc(-c4ccccc4)n[nH]3)SC2)cc1 | 0% | ? | ? | ? | ? | -2
Cc1nc2c(OCCOc3ccccc3)cccn2c1N(C)C(=O)CCC1CCCC1 | -24% | -12% | ? | ? | -20% | 146
Cc1cc(Br)cn2c(Cc3ccsc3)c(-c3ccc(Cl)cc3)nc12 | · | ? | 18µM* | 15µM* | ? | 89
Cn1c(=O)c([N+](=O)[O-])c(-n2ccnc2)c2ccccc21 | 18% | 26µM* | 4.1µM* | 4.6µM* | 16µM* | -101*
O=C(OCC1OC(n2ccc(=O)[nH]c2=O)C2OC12)c1ccccc1 (stereo not drawn) | 1% | 10% | -2% | 2% | 14% | -3
CN(C)CCCN1c2ccc(O)cc2Sc2ccc(Cl)cc21 | ? | ? | ? | ? | ? | -30
CCOC(=O)c1c(C)n(C)c2ccc(OCC(O)CN3CCN(C)CC3)cc12 (stereo not drawn) | 0% | -2% | -10% | -4% | 9% | -20
CCc1nnc(NC(=O)CSc2nncc(=O)n2N)s1 | -10% | 4% | 18% | 9% | -5% | 65
Fc1ccc(SCCc2ccncc2)cc1 | 6% | 10% | 18µM*! | ? | 15% | 1
CC(C)CC(=O)N1CCN(C(=O)c2c[nH]c3ccccc23)CC1 | 5% | · | · | · | · | ·
CCOc1ccc2c(n1)CCN(C(=O)c1ccc(OC)cc1OC)C2 | 22% | · | · | · | · | ·
Cc1ccc(NC(=S)NCc2ccc(F)cc2)cc1 | 10% | -2% | 26µM* | ? | -3% | -4
COc1ccccc1OCc1nc2ccccc2[nH]1 | 0% | 10% | -14% | -2% | 3% | -24
CCCCC(=O)O[C@]1(C(=O)CO)[C@@H](C)C[C@H]2[C@@H]3CCC4=CC(=O)C=C[C@]4(C)[C@@]3(F)[C@@H](O)C[C@@]21C | -2%[57.4 µM] | · | · | · | · | ·
COC(=O)c1cc(NC(=O)CN(c2ccccc2OC)S(=O)(=O)c2ccccc2)ccc1Cl | 7% | -16% | ? | ? | -25% | -22
O=C(Nc1ccc(-c2nc3ccccc3o2)cc1)C1CC1 | -9% | · | · | · | · | ·
CN(C)CCCN(C(=O)c1ccc(Cl)s1)c1nc2cc3c(cc2s1)OCO3 | -6% | ? | ? | ? | 18µM* | -98*
CC(C)N1C(=O)C2(CCCC2)C1C(=O)N1CCN(C2CCCCC2)CC1 (stereo not drawn) | 20% | · | · | · | · | ·
SMILES | ALOX12 inh | HT1080 IDH1KD tx | TDP1 cell noCPT | DT40 TDP1 CPT | HT1080NT lethal | IL-1B inflam inh
O[C@@H]1CCN(Cc2nc(C3(O)CCN(Cc4ccccc4F)CC3)cs2)C1 | 33%[176 µM] | · | · | · | · | ·
C[C@H]1C[C@H]2[C@@H]3CCC4=CC(=O)C=C[C@]4(C)[C@@]3(Cl)[C@@H](O)C[C@]2(C)[C@@]1(O)C(=O)CO | -9% | 13% | ? | ? | ? | -59*
CCN1CCSc2ccc(C(=O)NCc3cccc(F)c3)cc21 | -16% | 3% | 18µM* | ? | 0% | -4
CCOc1ccc(NC(=O)/C(C#N)=C/c2cn(CC(=O)O)c3ccccc23)cc1 | -13% | 0% | -17% | -23% | 5% | 9
CCOc1ccc(-n2nc(C(=O)N(C)c3ccccc3OCC)c3ccccc3c2=O)cc1 | 10% | · | · | · | · | ·
CN1CCN(c2nc3c(c(=O)[nH]2)CCN(Cc2ccccc2Cl)CC3)CC1 | 28% | · | · | · | · | ·
CC(=O)C1=C(C)N(Cc2ccccc2)C(=O)N[C@@H]1c1cccc(C(F)(F)F)c1 | -13% | 0% | ? | ? | -21% | 1
C[C@@H]1CN([C@@H](C)CO)C(=O)c2cc(NC(=O)Nc3ccccc3)ccc2O[C@H]1CN(C)C(=O)Nc1cccc2ccccc12 | · | 0% | 18µM* | 13µM* | 15% | -1
CCN(CC)S(=O)(=O)c1cc(NC(=O)C2CC(=O)N(Cc3ccccc3)C2)ccc1Cl (stereo not drawn) | 9% | -29% | 16µM* | ? | -3% | -14
CCC(c1nnnn1C(C)(C)C)N1CCN(c2cc(Cl)ccc2C)CC1 (stereo not drawn) | 0% | -20% | 16µM* | ? | -14% | -6
CNC(=O)c1ccc(CN(C)C(=O)/C=C/c2ccc(S(=O)(=O)N3CCCCCC3)cc2)cc1 | -13% | -17% | 23µM* | 23µM* | -7% | -4
Cn1nc(CC(=O)N2CCC(C(=O)N3CCCCCC3)CC2)c2ccccc2c1=O | -15% | · | · | · | · | ·
COc1ccc(S(=O)(=O)N2CCCc3ccccc32)cc1[N+](=O)[O-] | 2% | 8.2µM* | -10% | -23% | 8.2µM* | 38
CCc1c(C)nc2nncn2c1NCc1ccccc1 | -7% | · | 16µM* | ? | · | ·
COc1ccccc1N1CCN(C(c2cccs2)C(C)NC(=O)c2ccncc2)CC1 (stereo not drawn) | 0% | 0% | ? | 21µM* | -5% | 4
COc1ccccc1NS(=O)(=O)c1cccc(C(=O)N/N=C/c2cn(-c3ccccc3)nc2-c2ccccc2)c1 | 29% | -11% | ? | ? | ? | -4
